This is a sample that favours compounds with a hit; in the whole collection about 9% have one here.
LMNA splice mod – qHTS Assay for Modulators of Lamin A Splicing; HeLa LMNA splicing GFP/RFP minigene ratio, 48 h; Potency, µM (highest dose often 46.1 µM), for the others: at the highest dose ratio change, negative = inhibition, most hits filed as inhibitors; AID 1487, 2009; hit rate 0.01% among 200,000; active = well fitted inhibition curve with a large enough effect in the signal ratio, with a control signal flat, not every such curve was filed as active; inconclusive = small, poorly fitted or top-dose-only effect, or effect the other way, or a change in a side signal; the % refers to the signal ratio
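S3 HeLa cells stably expressing lamin A-EGFP splicing minigene plus DsRed2, 600 cells/well, 48 h compound exposure at 37C. Laser-scanning cytometry; analysed as GFP (500-530 nm)/RFP (575-640 nm) total intensity ratio; 0.5% DMSO vehicle.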
HPGD inh – qHTS Assay for Inhibitors of HPGD (15-Hydroxyprostaglandin Dehydrogenase); 15-hydroxyprostaglandin dehydrogenase [NAD(+)] (Homo sapiens), P15428; purified HPGD, NADH fluorescence kinetic, PGE2 substrate; Potency, µM, for the others: at the top dose activity change, negative = inhibition, hits mostly inhibitors; hit rate 4.3% among 150,000; AID 894, 2007
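NADH formation kinetics: reaction with 30 uM PGE2 and 1 mM NAD+ (final), 20 nM enzyme, Tris-HCl pH 8 with Tween 20, after 15 min compound preincubation at room temperature. Fluorescence change, last versus first of five reads.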
ALDH1A1 block – qHTS Assay for Inhibitors of Aldehyde Dehydrogenase 1 (ALDH1A1) | AID 1030, 2008 | Aldehyde dehydrogenase 1A1 (Homo sapiens), P00352 | Potency, µM (highest dose often 75.3 µM), without a hit: at the highest dose activity, negative = inhibition, hits mostly inhibitors | hit rate 7.3% among 220,000 | Purified ALDH1A1, NADH fluorescence, propionaldehyde substrate;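 also: plate controls were no enzyme wells and a reference inhibitor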
Target sequence (P00352 whole entry, looked up): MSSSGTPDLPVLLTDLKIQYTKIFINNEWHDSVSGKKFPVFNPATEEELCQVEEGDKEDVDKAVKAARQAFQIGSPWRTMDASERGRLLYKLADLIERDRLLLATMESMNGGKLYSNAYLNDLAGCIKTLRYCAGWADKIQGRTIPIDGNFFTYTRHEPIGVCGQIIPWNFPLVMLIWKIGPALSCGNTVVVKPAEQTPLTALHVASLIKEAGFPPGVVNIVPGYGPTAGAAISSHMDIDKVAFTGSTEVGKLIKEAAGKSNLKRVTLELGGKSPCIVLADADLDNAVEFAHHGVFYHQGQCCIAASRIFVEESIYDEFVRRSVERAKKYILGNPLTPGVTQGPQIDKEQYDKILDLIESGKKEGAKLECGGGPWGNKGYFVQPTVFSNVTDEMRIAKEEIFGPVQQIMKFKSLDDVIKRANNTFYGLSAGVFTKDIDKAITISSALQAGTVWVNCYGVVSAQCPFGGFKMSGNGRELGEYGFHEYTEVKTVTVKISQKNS
KinaseGlo FLuc – Counterscreen for Luciferase (Kinase-Glo TM) Inhibition; Luciferin 4-monooxygenase (Photuris pensylvanica), Q27757; Kinase-Glo luciferase, ATP luminescence, 8 min; hit rate 0.28% among 200,000; Potency, µM (series often up to 38.3 µM), for the others: at the highest dose activity change, negative = inhibition, hits mostly inhibitors; active = well fitted curve in the direction sought with a large enough effect; inconclusive = small, poorly fitted or top-dose-only effect, or another doubt; inactive = no such curve, though single readings can be large; an effect the other way counts as inactive or inconclusive; also: nearly all actives have a fitted effect of over 60% in size
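Compounds were added to a substrate mix at pH 7.2 (50 mM imidazole, 10 uM ATP, within the enzyme's linear range), followed by Kinase-Glo detection reagent; luminescence was measured after 8 minutes at ambient temperature.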
IMPase Li cell – qHTS Assay for Identifying the Cell-Membrane Permeable IMPase Inhibitors: Potentiation with Lithium; CHO-M1 cells, IP1 TR-FRET (IP-One), carbachol + lithium; Potency, µM (doses to about 59.4 µM), inactives show at the highest dose activity, negative = IMPase inhibition, usual class: inhibitors; hit rate 0.35% among 210,000; active = well fitted curve in the direction sought with a large enough effect; inconclusive = small, poorly fitted or top-dose-only effect, or another doubt; inactive = no such curve, though single readings can be large; an effect the other way counts as inactive or inconclusive;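 also: IP1 builds up when IMPase is blocked and the TR-FRET signal falls; plate controls were basal vehicle for no effect and high inhibitor control for full effect; nearly all actives have a fitted effect of over 50% in size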
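Lithium-sensitised IP1 accumulation assay; M1-expressing CHO cells treated 30 min at 37C with compound. Competitive antibody detection by time-resolved FRET followed a 10 min room-temperature lysis step.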
An asterisk follows results filed as active; [ ] = remark or other dose. Unless noted, calls follow the shape of the dose curve; as a rule, active = well fitted inhibition curve with a large enough effect (not every such curve was filed as active); inconclusive = small, poorly fitted or top-dose-only effect, or another doubt; inactive = no such curve, though single readings can be large or run the other way. Unless noted, % is scaled to controls: 0 for no effect and ±100 for the full control effect; potency is read from the fitted curve at half-maximal effect.

Screening Cc1ccc(C2C3C(=O)N(c4ccccc4)C(=O)C3N3CCCN23)cc1 (stereo not drawn) returned ALDH1A1 block 4%.
Screening CCOC(=O)N/N=C1/C[C@@H](O)[C@@H](O)[C@@H]2[C@@H]3C(=O)N(Cc4ccc5c(c4)OCO5)C(=O)[C@H]3CC[C@@H]12 returned ALDH1A1 block 4%[13.5 µM].
`CCOC(=O)c1cc(C(=O)c2ccccc2O)cn2c(=O)c3c(C)c(C)sc3nc12` gave LMNA splice mod -2%[46 µM], ALDH1A1 block 14µM*, KinaseGlo FLuc -1% and IMPase Li cell 4%.
`COc1ccc(C(=O)OCCNC(=O)c2c(Cl)nc3ccccn23)cc1` gave LMNA splice mod 1%, HPGD inh 25µM*, ALDH1A1 block 0%, KinaseGlo FLuc 4% and IMPase Li cell 6%[38.3 µM].
Screening COc1ccc(N=C2S/C(=C\c3ccc(OCC(=O)O)cc3)C(=O)N2CCc2c[nH]c3ccccc23)cc1 returned ALDH1A1 block inconclusive, KinaseGlo FLuc 5% and IMPase Li cell -11%.
Screening O=C(Nc1ccc2c(c1)OCO2)C(c1ccc(Cl)cc1)N1CCN(C(=O)c2ccco2)CC1 (stereo not drawn) returned LMNA splice mod -11%, HPGD inh -5%, ALDH1A1 block -12%, KinaseGlo FLuc 0% and IMPase Li cell 40%[38.3 µM].
`Cc1cc(C)n2nc(/C(C#N)=C/c3ccccn3)c(C#N)c2n1` gave LMNA splice mod inconclusive, ALDH1A1 block 14µM*, KinaseGlo FLuc -2% and IMPase Li cell -2%.
CC1CCN(C(=S)c2cn(Cc3ccc(F)cc3)c3ccccc23)CC1 was read as LMNA splice mod 12%, HPGD inh -8%, ALDH1A1 block inconclusive, KinaseGlo FLuc -1% and IMPase Li cell 23%[38.3 µM].
For CCOCCCn1c(=S)[nH]c2cc(C(=O)NCC(OC)OC)ccc2c1=O the results were ALDH1A1 block 8.9µM*, KinaseGlo FLuc -1% and IMPase Li cell 11%.
For Cc1ccc(C(=O)CSc2nnc(CNc3ccc(C)cc3C)n2Cc2ccco2)cc1 the results were LMNA splice mod -8%, HPGD inh -16%, ALDH1A1 block 22µM*, KinaseGlo FLuc 1% and IMPase Li cell 10%[38.3 µM].
`CCOc1cccc(C2C(C(=O)c3ccco3)=C(O)C(=O)N2Cc2ccncc2)c1` (stereo not drawn) gave LMNA splice mod -15%, HPGD inh -12%, ALDH1A1 block -12%, KinaseGlo FLuc 0% and IMPase Li cell 0%[38.3 µM].
For O=S(=O)(NCc1nc2cccnc2n1Cc1ccccc1)c1ccc2c(c1)CCCC2 the results were LMNA splice mod -7%[46 µM].
Screening O=C(NCc1ccccc1)c1ccc(CN2CCOCC2)cc1 returned LMNA splice mod -7%, HPGD inh -16%, ALDH1A1 block inconclusive, KinaseGlo FLuc -2% and IMPase Li cell 9%[38.3 µM].
`O=C(Oc1ccc(N(Cc2cccs2)C2=NS(=O)(=O)c3ccccc32)cc1)c1ccccc1Cl` gave LMNA splice mod 1%, HPGD inh -21%, ALDH1A1 block inconclusive, KinaseGlo FLuc 5% and IMPase Li cell 14%.
For CCOc1ccc(NC(=S)NN2CCN(C)CC2)cc1 the results were LMNA splice mod 4%, HPGD inh -7%, ALDH1A1 block 7%, KinaseGlo FLuc 0% and IMPase Li cell -2%.
Screening COc1ccc(-c2cc(C(F)(F)F)nc(SCC(=O)Nc3sc4c(c3C#N)CCC4)n2)cc1 returned LMNA splice mod -3%, HPGD inh inconclusive, ALDH1A1 block inconclusive, KinaseGlo FLuc 3% and IMPase Li cell 16%[38.3 µM].
Screening CC(=O)CC1(O)C(=O)N(Cc2ccccc2)c2ccccc21 (stereo not drawn) returned LMNA splice mod 10%, HPGD inh -4%, ALDH1A1 block inconclusive, KinaseGlo FLuc 0% and IMPase Li cell 4%[38.3 µM].
Screening CSc1nsc(N/N=C/c2ccccc2)c1C#N returned ALDH1A1 block inconclusive, KinaseGlo FLuc 12% and IMPase Li cell -6%.
CCOC(=O)c1ccccc1NC(=O)CSc1ncc(C(=O)OCC)c(N)n1 was read as LMNA splice mod 2%, HPGD inh -7%, ALDH1A1 block 20µM*, KinaseGlo FLuc -2% and IMPase Li cell 36%[38.3 µM].
For COCCn1c(C)cc(O)c(C(c2ccc(F)cc2)N2CCC(C)CC2)c1=O (stereo not drawn) the results were LMNA splice mod -1%[46 µM].
CCCC1CC(C(=O)N[C@H](C(C)O)C2OC(SC)[C@@H](O)C(O)C2O)N(C)C1 (stereo partly drawn) was read as HPGD inh -8%, ALDH1A1 block -11%, KinaseGlo FLuc -5% and IMPase Li cell 8%.
For C/C(=N\NS(=O)(=O)c1ccc(C)cc1)c1ccc(C)s1 the results were LMNA splice mod 14%, HPGD inh -2%, ALDH1A1 block 18µM*, KinaseGlo FLuc 1% and IMPase Li cell 14%[38.3 µM].
COc1cccc(OC)c1C(=O)NC(=S)Nc1ccc2c(c1)Cc1ccccc1-2 was read as LMNA splice mod 3%, HPGD inh -17%, ALDH1A1 block 10µM*, KinaseGlo FLuc -4% and IMPase Li cell -22%[38.3 µM].
`CSC(SC)=C(C#N)C(=O)c1ccccc1` gave LMNA splice mod inconclusive and ALDH1A1 block 22µM*.
`COc1ccc(-c2nc3cnc(N4CCOCC4)nc3n(CCC#N)c2=O)cc1` gave HPGD inh -13%, ALDH1A1 block inconclusive, KinaseGlo FLuc -1% and IMPase Li cell -14%.
Screening COCCn1c(=O)c(-c2cccs2)nc2cnc(N(C)C)nc21 returned LMNA splice mod 6%, ALDH1A1 block inconclusive and IMPase Li cell 0%.
CN(C)c1ccc(C=NCCC2(O)CCOC(C)(C)C2)cc1 (stereo not drawn) was read as LMNA splice mod -10%, HPGD inh -19%, ALDH1A1 block 0.56µM*, KinaseGlo FLuc -1% and IMPase Li cell -1%.
COc1ccc(CSC(=N)N)cc1[N+](=O)[O-] was read as LMNA splice mod inconclusive, HPGD inh -1%, ALDH1A1 block 28µM*, KinaseGlo FLuc -2% and IMPase Li cell 25%[38.3 µM].
`O=C(c1nn(Cc2ccccc2)c(=O)c2ccccc12)N1CCN(C/C=C/c2ccccc2)CC1` gave LMNA splice mod 11%, HPGD inh -5%, ALDH1A1 block 13µM*, KinaseGlo FLuc 0% and IMPase Li cell 16%[38.3 µM].
Cn1c(=O)c2c(ncn2CC(=O)OCC(=O)Nc2cc(Cl)ccc2Cl)n(C)c1=O was read as LMNA splice mod -14%, HPGD inh -19%, ALDH1A1 block 3%, KinaseGlo FLuc 4% and IMPase Li cell 2%.
`CC(C)=NNc1nc(-c2ccc(N3C(=O)CCC3=O)cc2)cs1` gave ALDH1A1 block 11µM*.

Compound activity as filed in PubChem.
